Whole data set: some 1,300 sequences, median “log fluorescence intensity” near 8.3, cut for the highest 2% near 12. The entries come from a sample that favours the highest values as a whole.
Target: T1, ETS1 (Homo sapiens, UniProt P14921 1-441)
T1 sequence: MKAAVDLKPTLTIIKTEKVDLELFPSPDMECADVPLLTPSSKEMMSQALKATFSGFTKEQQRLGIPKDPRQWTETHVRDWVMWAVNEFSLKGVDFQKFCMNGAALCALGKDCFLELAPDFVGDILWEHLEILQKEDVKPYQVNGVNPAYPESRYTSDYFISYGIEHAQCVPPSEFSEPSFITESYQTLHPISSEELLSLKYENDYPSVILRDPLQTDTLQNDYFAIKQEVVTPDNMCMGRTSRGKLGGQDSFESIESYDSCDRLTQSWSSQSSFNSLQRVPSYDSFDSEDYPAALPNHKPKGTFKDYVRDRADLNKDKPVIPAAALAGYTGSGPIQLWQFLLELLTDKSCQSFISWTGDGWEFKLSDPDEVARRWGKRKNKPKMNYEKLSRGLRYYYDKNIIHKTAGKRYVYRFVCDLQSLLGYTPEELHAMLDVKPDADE
Experiment: custom PBM; custom protein-binding microarray; buffer, salt, pH and temperature not stated; high values mean tight binding
Conditions: dsDNA, one strand shown

Sequence	binding signal
TCCGGCTAACAGCTCCACCCACTTCAGGCCTTGTAGGTCTTGATTCGCTTGACGCTGCTG	8.32 log fluorescence intensity
CGGAAGTGTCGTAAATGTCGGATATCCGGTTCTTCTGTCTTGATTCGCTTGACGCTGCTG	11.9 log fluorescence intensity
CGGAAGTGTCGTAAACGTCGGATGTCCGGTTCTTCTGTCTTGATTCGCTTGACGCTGCTG	9.65 log fluorescence intensity
GGAAAAAGGCCCAGGGTAACACCGGAAGTGGGCTCAGTCTTGATTCGCTTGACGCTGCTG	12 log fluorescence intensity
CAGCATAGGACTTCTTCCCTGAACCAATTGATAACCGTCTTGATTCGCTTGACGCTGCTG	8.33 log fluorescence intensity
GGTAAAAGGCCCAGGGTAACACCGGAAGTGGGCTTAGTCTTGATTCGCTTGACGCTGCTG	11.9 log fluorescence intensity
CGGAAGTGTCGTAAACGTCGGATATCCGGTTTTTCTGTCTTGATTCGCTTGACGCTGCTG	11.9 log fluorescence intensity
TCCGGCTACCAGCTTCACCCACTTCAGGCCTTGTAGGTCTTGATTCGCTTGACGCTGCTG	8.4 log fluorescence intensity
TCCGGCTACCAGCTCCACCCACTTCAGGCCTTGTAGGTCTTGATTCGCTTGACGCTGCTG	8.36 log fluorescence intensity
CAGAAGTGTCGTAAACGTCGGATATCCGGTTCTTCTGTCTTGATTCGCTTGACGCTGCTG	12.1 log fluorescence intensity
GCTGCTGCGGTGCATACCCCACCGGACGTGACCCCGGTCTTGATTCGCTTGACGCTGCTG	8.55 log fluorescence intensity
TCCGGCTACCAGCTCCACTCACTTCAGGCCTTGTAGGTCTTGATTCGCTTGACGCTGCTG	8.4 log fluorescence intensity
GTGTATAGGATCCCATCCAACACACGTGTTAAAATGGTCTTGATTCGCTTGACGCTGCTG	8.35 log fluorescence intensity
GGAAAAAGGCCCAGGGTGACACCGGAAGTGGGCTTAGTCTTGATTCGCTTGACGCTGCTG	11.8 log fluorescence intensity
TCCGGCTACCAGCTGCACCCACTTCAGGCCTTGTAGGTCTTGATTCGCTTGACGCTGCTG	8.44 log fluorescence intensity
TAAAGGGAAGACGGTTGTGGTAGTTCCGGGTATTCAGTCTTGATTCGCTTGACGCTGCTG	8.52 log fluorescence intensity
GGAAAAAGGCCCAGGGTAACACCGGAAGTGCGCTTAGTCTTGATTCGCTTGACGCTGCTG	11.7 log fluorescence intensity
GGAAAAAGGCCCGGGGTAACACCGGAAGTGGGCTTAGTCTTGATTCGCTTGACGCTGCTG	12.5 log fluorescence intensity
CGAAAAAGGCCCAGGGTAACACCGGAAGTGGGCTTAGTCTTGATTCGCTTGACGCTGCTG	12 log fluorescence intensity
GGAAACAGGCCCAGGGTAACACCGGAAGTGGGCTTAGTCTTGATTCGCTTGACGCTGCTG	11.8 log fluorescence intensity
CACAATTTTTACAGTAATGGAGCACGCGTAACTCCTGTCTTGATTCGCTTGACGCTGCTG	8.32 log fluorescence intensity
GATTAATTTCTGCCCTTATTCGCACGTGCAATAACAGTCTTGATTCGCTTGACGCTGCTG	8.3 log fluorescence intensity
GCTGCTGCGGTGCATAACCCACCGGATGTGACCCCGGTCTTGATTCGCTTGACGCTGCTG	10.4 log fluorescence intensity
GTGTATAGGAACCCATCCAACACACGTGTTAAAATGGTCTTGATTCGCTTGACGCTGCTG	8.33 log fluorescence intensity
GGATAAAGGCCCAGGGTAACACCGGAAGTGGGCTTAGTCTTGATTCGCTTGACGCTGCTG	11.9 log fluorescence intensity
TAAAGGGAAGACGGTTGTAGTAGTTCCGGGTATTAAGTCTTGATTCGCTTGACGCTGCTG	8.81 log fluorescence intensity
TAAAGGGAAGACGGTTGTGGTAGTTCCGGGTAATAAGTCTTGATTCGCTTGACGCTGCTG	8.57 log fluorescence intensity

Sequence	binding signal
TGAAAAAGGCCCAGGGTAACACCGGAAGTGGGCTTAGTCTTGATTCGCTTGACGCTGCTG	11.8 log fluorescence intensity
GGAAAAAGGCCCAGGATAACACCGGAAGTGGGCTTAGTCTTGATTCGCTTGACGCTGCTG	12.2 log fluorescence intensity
GCTGCTGCGGTGCATACCCCACCGGATGTGACCCCTGTCTTGATTCGCTTGACGCTGCTG	10.1 log fluorescence intensity
CACAATTTTTACAGTAATGTAGCACGCGTAAATCCTGTCTTGATTCGCTTGACGCTGCTG	8.32 log fluorescence intensity
TAAAGGGAAGACGGTAGTGGTAGTTCCGGGTATTAAGTCTTGATTCGCTTGACGCTGCTG	8.7 log fluorescence intensity
GGAAAAAGGCCCATGGTAACACCGGAAGTGGGCTTAGTCTTGATTCGCTTGACGCTGCTG	11.9 log fluorescence intensity
GGAAAAAGGCCCAGGCTAACACCGGAAGTGGGCTTAGTCTTGATTCGCTTGACGCTGCTG	12.1 log fluorescence intensity
CGGAAGTGTCGTAAACGTCGGATATCCGGCTCTTCTGTCTTGATTCGCTTGACGCTGCTG	10.7 log fluorescence intensity
CGGAAGTGTCGTAAACGGCGGATATCCGGTTCTTCTGTCTTGATTCGCTTGACGCTGCTG	12.4 log fluorescence intensity
GGAAAAAGGCCCAGGGTAACACCGGAAGTGGGTTTAGTCTTGATTCGCTTGACGCTGCTG	12 log fluorescence intensity
GGAAAAAGGCCCAGGGGAACACCGGAAGTGGGCTTAGTCTTGATTCGCTTGACGCTGCTG	12.1 log fluorescence intensity
CGGAATTGTCGTAAACGTCGGATATCCGGTTCTTCTGTCTTGATTCGCTTGACGCTGCTG	12.2 log fluorescence intensity
TCCGGCTACCAGCTCCACCCACTTCAAGCCTTGTAGGTCTTGATTCGCTTGACGCTGCTG	8.4 log fluorescence intensity
GGAAAAAGGCCCAGGGCAACACCGGAAGTGGGCTTAGTCTTGATTCGCTTGACGCTGCTG	12.2 log fluorescence intensity
CGGAAGTGTCGTAAACGTCCGATATCCGGTTCTTCTGTCTTGATTCGCTTGACGCTGCTG	12.2 log fluorescence intensity
CGGAAGTGTCTTAAACGTCGGATATCCGGTTCTTCTGTCTTGATTCGCTTGACGCTGCTG	11.6 log fluorescence intensity
GGAAAAAGGCCCACGGTAACACCGGAAGTGGGCTTAGTCTTGATTCGCTTGACGCTGCTG	12.2 log fluorescence intensity
CGGAAGTGTCGTAAACGTCGGATATCCGGTCCTTCTGTCTTGATTCGCTTGACGCTGCTG	12.1 log fluorescence intensity
CGGAAGTGTCGTAAACGACGGATATCCGGTTCTTCTGTCTTGATTCGCTTGACGCTGCTG	12.4 log fluorescence intensity
GGAAAAAGGCCCAGGGTAACACCGGAAGTGGGCTGAGTCTTGATTCGCTTGACGCTGCTG	11.9 log fluorescence intensity
CGGAAGTGTCGTAAACTTCGGATATCCGGTTCTTCTGTCTTGATTCGCTTGACGCTGCTG	11.9 log fluorescence intensity
TACTGACTTATATATGCGAATGCACATCAATAGACCGTCTTGATTCGCTTGACGCTGCTG	8.32 log fluorescence intensity
TTAAGGGAAGACGGTTGTGGTAGTTCCGGGTATTAAGTCTTGATTCGCTTGACGCTGCTG	8.48 log fluorescence intensity
CGGAACTGTCGTAAACGTCGGATATCCGGTTCTTCTGTCTTGATTCGCTTGACGCTGCTG	11.8 log fluorescence intensity
GCTGCTGCGGTGTATACCCCACCGGATGTGACCCCGGTCTTGATTCGCTTGACGCTGCTG	10.1 log fluorescence intensity
AGAAAAAGGCCCAGGGTAACACCGGAAGTGGGCTTAGTCTTGATTCGCTTGACGCTGCTG	11.9 log fluorescence intensity
CGGAAGTGTCGTAAACGTCGGAGATCCGGTTCTTCTGTCTTGATTCGCTTGACGCTGCTG	8.83 log fluorescence intensity
